Screening results as filed in PubChem.
esBAF inh – SWI/SNF esBAF complex inhibition | reporter increase, % at 12.5 µM | mouse ES cells, Bmi1-luciferase knock-in reporter, 24 h; 100% = twice the neutral-well signal | AID 602393 | actives 2% (n = 350,000); in the data active means activation above about 40%; inconclusive means no clear call, values can overlap the other calls;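 further: 0% = median of the plate's neutral control wells and 100% = double that signal; a rise in the Bmi1 reporter signal indicates esBAF inhibition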
FXN GAA850 act – activators of GAA850 frataxin (FXN) promoter; activation, % at 6 µM; AID 540364; actives 0.56% (n = 360,000); HEK293 lucGAA850 FXN promoter luciferase reporter, 24 h; percent of 10 µM SAHA response;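 active means activation above the average of all compounds screened plus 3 SD, cutoff fixed separately per campaign, cut at about 7.5% in these data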;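 further: 0% = DMSO wells and 100% = 10 µM SAHA wells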
MITF act – activators of MITF-driven TRPM1 promoter activity in SK-MEL-5 cells; SK-MEL-5 TRPM1-promoter luciferase, 24 h; % of positive control, neutral wells = 0; activation, % at 12.5 µM; actives 0.75% (n = 300,000); AID 588334;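 active means mean activation of at least 80% with every replicate also reaching 80%; inconclusive means mean reaches 80% but some replicate falls short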;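 further: 0% = neutral control wells and 100% = parthenolide positive control wells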
Statin myotox sup – suppressors of simvastatin-induced myotoxicity in C2C12 myotubes; ATP luminescence, 48 h; scaled: DMSO 0, geranylgeraniol control 100; rescue of ATP level, % at 7.49 µM; actives 0.78% (n = 330,000); AID 602340;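 active means mean ATP rescue above about 67%, or every replicate alone reaching that limit, limit read from the data, passing the limit was not always enough; inconclusive means no clear call, values can overlap the other calls; inactive means mean under the limit and some replicate under it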;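 further: myotubes were challenged with 10 µM simvastatin during compound exposure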
Wnt bcat act – Wnt/beta-catenin pathway activation; Wnt/beta-catenin reporter cell assay, activator, plate reader; activation, % at 9.35 µM; actives 1.2% (n = 300,000); AID 743398; in the data active means activation above about 30%, passing the limit was not always enough; inconclusive means no clear call, values can overlap the other calls;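 further: 0% = neutral control wells and 100% = positive control wells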
* = called active by the depositor; ? = inconclusive; · = not tested or not shown. A selection: hits, their analogues and other compounds. The true share with any hit is near 3.3%.

SMILES | esBAF inh | FXN GAA850 act | MITF act | Statin myotox sup | Wnt bcat act
C[C@H]1CN([C@@H](C)CO)S(=O)(=O)c2ccc(-c3cncnc3)cc2O[C@@H]1CN(C)C(=O)CN(C)C | 2 | · | · | 0 | ·
COc1ccccc1C1CC(c2ccc(Br)cc2)=NN1C(=O)c1cccnc1 (stereo not given) | · | -3 | -24 | · | -10
C[C@@H]1CN([C@@H](C)CO)C(=O)Cc2cc(NS(=O)(=O)c3ccc(F)cc3)ccc2O[C@H]1CN(C)Cc1ccc2c(c1)OCO2 | 4 | · | · | 63 | ·
CCCOc1ccc(C(O)(CCN2CCCCC2)c2ccccc2OC)cc1 (stereo not given) | -11 | -2 | 4 | 87* | -4
N/C(Cc1cccs1)=N\OC(=O)COc1ccc(Cl)cc1Cl | 71* | 1 | ? | -74 | ·
C[C@H]1CN([C@@H](C)CO)S(=O)(=O)c2ccc(C#CC3(O)CCCC3)cc2O[C@@H]1CN(C)C(=O)Cc1ccncc1 | 2 | · | · | 8 | ·
OC1c2cc(Br)ccc2N=C2CCCCCN21 (stereo not given) | 44* | 1 | · | -2 | -3
C=CCc1ccc(OCCn2cccc2C=O)c(OC)c1 | · | 4 | 93* | · | ·
CCc1cc(C(=O)c2ccccc2OC)c(N)s1 | -6 | 1 | 1 | 6 | ·
Cc1ccc(C=NNc2ccc([N+](=O)[O-])cn2)cc1 | · | 2 | 122* | · | 6
CCOC(=O)C1(Cc2cccc(Cl)c2)CCCN(C(=O)c2cc(C)on2)C1 (stereo not given) | 53* | 2 | 23 | -6 | 13
CCOc1cc(C2NN=C(c3ccc(C)cc3)S2)ccc1O (stereo not given) | · | 7 | 68 | · | 63*
CC(=O)c1cccc(NC(=S)NC(=O)c2ccccc2Br)c1 | · | 5 | 12 | · | -3
COc1ccc(C(=O)c2ccccc2O)c(O)c1 | 15 | 1 | 17 | 6 | -2
CC1CN/C(=C\C(=O)c2ccccc2)C(=O)N1 (stereo not given) | 12 | 0 | 61 | 117* | ·
CCOc1cccc(CNc2ccc(O)cc2)c1OCc1ccccc1Cl | -11 | 0 | -9 | 108* | ·
CN(C)C(=O)C[C@@H]1CC[C@@H]2[C@H](COc3ccc(NC(=O)c4ccc(F)c(F)c4)cc3C(=O)N2C)O1 | -5 | · | · | -8 | ·
Cc1nnc(CN(C)C(=O)c2cc(COc3ccc(F)cc3Cl)on2)o1 | 53* | 6 | 48 | -3 | 18
CN1[C@@H]2c3ccc(-c4ccccc4)c(=O)n3C[C@H]1[C@H](CO)[C@H]2C(=O)NCCc1ccccc1 | 4 | · | · | 4 | ·
Nc1cccc2cc(S(=O)(=O)O)ccc12 | -11 | 1 | 3 | 3 | -2
Cc1ccnc(Nc2nc(-c3ccc(O)cc3O)cs2)c1 | 79* | 3 | · | -6 | 16
CC(C)c1ccc(NC(=O)N2CCOCC2)cc1 | 45* | 5 | · | -13 | 3
Cc1noc(C)c1NC(=O)N[C@H]1C=C[C@@H](CC(=O)N2CCN(C)CC2)O[C@@H]1CO | 2 | · | · | -6 | ·
COCCCN1C(=O)c2ccc(C(=O)O)cc2C1=O | 6 | 3 | 4 | 100* | ·
Nc1ccc(CSc2ccc(Cl)cc2)c(Cl)c1 | 103* | 4 | 135* | -2 | 57*
SMILES | esBAF inh | FXN GAA850 act | MITF act | Statin myotox sup | Wnt bcat act
C[C@H]1CN([C@@H](C)CO)C(=O)c2cccc(NC(=O)c3cnccn3)c2O[C@H]1CN(C)C(=O)Nc1ccc(C(F)(F)F)cc1 | -1 | · | · | 15 | ·
Cc1cc(OCc2ccc(C(=O)n3cccn3)o2)ccc1Cl | · | 1 | 11 | · | 47*
Cc1cccc(-c2noc(CSc3ccccc3)n2)c1 | 46* | 3 | 87* | · | -1
CC(C)NC(=O)CCc1nnc(Cc2cccc(C(F)(F)F)c2)o1 | 67* | 2 | 53 | -3 | 3
CN(C)c1cccc(-c2csc(N3CCC(C(N)=O)CC3)n2)c1 | 60* | 5 | 83* | -8 | 33*
O=C(NCCCNCCCNC(=O)c1ccccn1)c1ccccn1 | -5 | 0 | -3 | 115* | -2
CCCSc1nc(N)nc(-c2cccs2)c1C#N | 48* | 5 | 76 | 3 | ·
COc1ccc(NC(=O)CN(C)C(=O)c2ccc3c(c2)CC(c2ccccc2)OC3=O)cc1 (stereo not given) | 6 | -1 | · | -5 | -1
